# Compound activity as filed in PubChem.
# In the library only some 9.5% were active in any assay of this set; here they are far more common.
# HPGD inh = HPGD (human) dehydrogenase inhibition; P15428; purified HPGD, NADH fluorescence kinetic, PGE2 substrate; Potency, µM, for the others: at the highest dose activity change, negative = inhibition, hits mostly inhibitors; hit rate 4.3% among 150,000; AID 894; active = well fitted inhibition curve with a large enough effect, not every such curve was filed as active; inconclusive = small, poorly fitted or top-dose-only effect, or another doubt; inactive = no such curve, though single readings can be large or run the other way
#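 20 nM HPGD preincubated 15 min at room temperature with compound in 50 mM Tris-HCl pH 8, 0.01% Tween 20. Started with 1 mM NAD+ and 30 uM prostaglandin E2; NADH fluorescence (360/450 nm) read 5 times over 30-s intervals, last minus first.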
# Tau fluor cs = counter-screen for tau fibril formation inhibitors | AID 1463 | Potency, µM (series often up to 57.7 µM), inactives show at the highest dose activity change, negative = decrease | tau K18 P301L Alexa594 fluorescence, heparin fibrillization | hit rate 0.93% among 280,000; also: nearly all actives have a fitted effect of over 55% in size
#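 Human tau K18 P301L (15 uM unlabeled, 0.24 uM Alexa 594-labeled) in 100 mM sodium acetate pH 7 with 20 uM heparin, 6 hr at 37 C. ThT 30 uM added, 1 hr ambient; Alexa 594 FP and total fluorescence read at 555/632 nm.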
# Tau ThT inhib = tau fibrillization inhibition (ThT binding); recombinant tau K18 P301L (four-repeat tau fragment), heparin-induced fibrillization, ThT fluorescence; P10636; AID 1460; Potency, µM (doses to about 57.4 µM), for inactives: top-dose activity, negative = inhibition, usual class: inhibitors; hit rate 2.1% among 270,000; also: nearly all actives have a fitted effect of over 55% in size
# Target sequence (P10636 561-689 P618L limits assumed): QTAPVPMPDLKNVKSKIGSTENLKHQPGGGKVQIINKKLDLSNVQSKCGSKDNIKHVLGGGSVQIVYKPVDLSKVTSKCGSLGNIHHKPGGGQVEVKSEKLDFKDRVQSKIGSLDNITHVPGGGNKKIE
#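 Tau K18 P301L fragment (15 uM unlabeled plus 0.24 uM Alexa 594-labeled) in 100 mM sodium acetate pH 7 with compound, fibrillization induced by 20 uM heparin for 6 hr at 37 C. Thioflavin T (30 uM) added, fluorescence read after 1 hr (ex 450, em 510 nm).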
# Tau fibril FP = blocks human tau fibril formation measured by polarization. K18 P301L tau heparin fibrillization, Alexa594 FP, 6 h. AID 1468. hit rate 0.39% among 280,000. Potency, µM (highest dose often 57.7 µM), without a hit: at the highest dose activity, negative = inhibition, usual class: inhibitors; also: nearly all actives have a fitted effect of over 55% in size
#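 Steps: dispense K18 P301L tau (15 uM plus 0.24 uM Alexa 594 tracer, final) in pH 7 sodium acetate; add compound; add heparin (20 uM final); incubate 6 hr, 37 C; add ThT (30 uM final); after 1 hr ambient, read FP.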
# NPSR antag = blocks cAMP signaling of the human neuropeptide S receptor; Q6W5P4; CHO-NPSR cells, cAMP TR-FRET, antagonist mode; Potency, µM (highest dose often 38.3 µM), inactives show at the highest dose activity change, negative = inhibition, hits mostly inhibitors; hit rate 1% among 220,000; also: nearly all actives have a fitted effect of over 50% in size
# ALDH1A1 block = ALDH1A1 (human) enzyme inhibition. P00352. Purified ALDH1A1, NADH fluorescence, propionaldehyde substrate. Potency, µM (doses to about 75.3 µM), inactives show at the top dose activity, negative = inhibition, most hits filed as inhibitors. hit rate 7.3% among 220,000. AID 1030; active = well fitted inhibition curve with a large enough effect, not every such curve was filed as active; inconclusive = small, poorly fitted or top-dose-only effect, or another doubt; inactive = no such curve, though single readings can be large or run the other way;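 also: plate controls were no enzyme wells and a reference inhibitor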
# Target sequence (P00352 whole entry, looked up): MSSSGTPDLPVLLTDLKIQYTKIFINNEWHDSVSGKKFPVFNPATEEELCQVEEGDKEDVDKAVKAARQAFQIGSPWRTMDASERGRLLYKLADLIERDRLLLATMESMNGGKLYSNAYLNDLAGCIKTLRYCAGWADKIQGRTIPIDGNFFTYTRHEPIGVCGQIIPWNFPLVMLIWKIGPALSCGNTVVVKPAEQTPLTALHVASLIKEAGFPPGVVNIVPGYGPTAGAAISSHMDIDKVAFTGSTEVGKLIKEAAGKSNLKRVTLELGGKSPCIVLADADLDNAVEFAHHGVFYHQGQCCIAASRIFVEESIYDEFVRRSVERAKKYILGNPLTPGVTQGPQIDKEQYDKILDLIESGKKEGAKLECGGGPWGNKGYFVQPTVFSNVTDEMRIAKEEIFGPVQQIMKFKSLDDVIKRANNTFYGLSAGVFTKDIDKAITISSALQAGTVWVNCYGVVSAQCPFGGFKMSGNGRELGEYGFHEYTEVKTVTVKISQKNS
# The depositor's hits bear a star; ? = inconclusive; / = no result given; [ ] = dose if it differs, or a comment. Unless noted, calls follow the shape of the dose curve; as a rule, active = well fitted curve in the direction sought with a large enough effect; inconclusive = small, poorly fitted or top-dose-only effect, or another doubt; inactive = no such curve, though single readings can be large; an effect the other way counts as inactive or inconclusive. Unless noted, % is scaled to controls: 0 for no effect and ±100 for the full control effect; potency is read from the fitted curve at half-maximal effect.
SMILES,HPGD inh,Tau fluor cs,Tau ThT inhib,Tau fibril FP,NPSR antag,ALDH1A1 block
CCC(Sc1nc(C)cc(=O)[nH]1)C(=O)Nc1sc2c(c1C#N)CCCC2 (stereo not drawn),-11%,-11%,-12%,-8%,-5%[46.1 µM],?
COc1cccc(C(=O)Nc2ccc3nc(N4CCOCC4)cc(C)c3c2)c1,-18%,?,5µM*,13%,-19%[46.1 µM],0%
CCC(CC)C1C(C#N)=C(N)SC(N)=C1C#N,-22%,-5%,-2%,-3%,13%,?
CC(NC(=O)c1sc2ncccc2c1-n1cccc1)c1ccccc1 (stereo not drawn),/,-4%,-3%,1%,/,/
CC(C)CCNC(=O)c1ccc2c(c1)NC(=O)C(C(C)C)N2 (stereo not drawn),/,-14%,-2%,-4%,/,/
COc1ccc(/C=C2/N=C3CCCCCN3C2=O)cc1OC,-10%,-5%,-20%,0%,-7%[46.1 µM],28µM*
COc1cccc2c(=O)c(C(=O)NCc3cccs3)c[nH]c12,?,-26%,-14%,5%,-22%[46.1 µM],?
Cc1ccccc1NC(=O)CSc1ccncc1,/,-4%,-7%,6%,-11%,?
CC(=O)NNC(=O)c1sc(=S)n(C)c1C,/,4%,4%,1%,-8%,/
COc1ccc(C)cc1NC(=O)c1cc2c(s1)-c1ccccc1SC2,/,-29%,-10%,?,/,/
Cc1ccc(S(=O)(=O)NCCc2nnc3ccc(SCc4ccccc4F)nn23)cc1,/,-10%,-8%,-1%,/,/
Cc1ccc(NS(=O)(=O)c2ccc3[nH]c4c(c3c2)CCCCCC4)cc1C,/,13µM*[quencher],1%,-1%,/,/
CCCCOc1ccc(NC(=O)C2CC=CCC2C(=O)O)cc1 (stereo not drawn),2%,-11%,-11%,-1%,-19%[46.1 µM],-3%
N#CC(c1ccc(Cl)nn1)c1ccc(Cl)cc1Cl (stereo not drawn),-6%,-12%,-13%,1%,-24%[46.1 µM],6.3µM*
CC(OC(=O)c1oc2ccccc2c1COc1ccccc1)C(=O)NC(N)=O (stereo not drawn),/,-21%,-10%,-13%,-35%,?
Cc1ccc(/C=C2/NC(=O)N(Cc3ccc(Br)cc3)C2=O)o1,?,-14%,?,-11%,-25%,13µM*
COc1cc(/C=N/Nc2cc(C)nc(NS(=O)(=O)c3ccc(C)cc3)n2)ccc1O,-21%,-25%,?,12%,-19%[46.1 µM],-59%
O=c1/c(=C\c2ccc3c(c2)OCO3)sc2n1CCCN=2,-16%,-6%,?,-5%,-8%[46.1 µM],?
COc1ccc(C2CC(c3ccc(Br)cc3)=NN2C(=S)Nc2ccccc2)cc1 (stereo not drawn),/,-28%,?,-1%,-23%,11µM*
C=CCc1cccc([C@@H]2[C@@H](C)CC[C@H]3C(=O)N4[C@@H](c5cc(OC)c(OC)c(OC)c5)c5[nH]c6ccccc6c5C[C@H]4C(=O)N23)c1,-16%,?,?,1%,-12%,-7%
CCc1ccccc1NC(=O)C(=O)c1cc(C)n(-c2ccccc2F)c1C,/,-8%,1%,5%,/,/
CC(C)(C)N=C1NN=C(c2ccc(Cl)cc2)CS1,/,-15%,-17%,13%,-2%,/
CCS(=O)(=O)N1CCN(c2ccc(C(=O)NC3C4CC5CC(C4)CC3C5)cc2[N+](=O)[O-])CC1 (stereo not drawn),-1%,-5%,?,9%,-28%,7.1µM*
O=C1OC(O)C(C(Cl)Cl)=C1Cl (stereo not drawn),-8%,/,/,/,/,20µM*
Cc1ccc(N=C2NC(=O)/C(=C/c3cn(C)c4ccccc34)S2)cc1C,-9%,?,4µM*,15%,-35%,0%
SMILES,HPGD inh,Tau fluor cs,Tau ThT inhib,Tau fibril FP,NPSR antag,ALDH1A1 block
C=CCn1c(SC(C)C(N)=O)nc2sc(CC)cc2c1=O (stereo not drawn),/,-1%,-2%,2%,-1%,8.9µM*
N#CCCN(C(=O)COc1ccc(F)cc1Br)c1ccccc1F,/,-3%,-7%,-1%,3%,18µM*
Cc1ccc(C2=NC(=O)/C(=C/c3cc(O)c(O)c(Br)c3)S2)cc1,/,2.8µM*[quencher],4µM*,?,-55%,10µM*
O=C(Nc1cccc2ccccc12)c1nn(C23CC4CC(CC(C4)C2)C3)cc1[N+](=O)[O-],-15%,-20%,-11%,8%,?,?
O=C(O)C(Oc1ccc2ccc(=O)oc2c1)c1ccccc1 (stereo not drawn),-14%,-7%,-6%,-8%,/,?
O=C(/C=C/c1ccc([N+](=O)[O-])cc1)NCc1cccs1,-13%,-9%,-12%,-3%,-11%,?
COc1ccc(S(=O)(=O)NCCSC(C)(C)C)cc1Cl,-2%,-15%,-5%,-1%,-16%[46.1 µM],?
C#CCOc1c(Br)cc(C2C(C(=O)OC)=C(C)NC3=C2C(=O)c2ccccc23)cc1OCC (stereo not drawn),/,3.5µM*[quencher],6.3µM*,?,/,/
COc1ccc(C(=O)N2CC(=O)Nc3ccc(F)cc3C2c2ccc(F)cc2)c(OC)c1 (stereo not drawn),/,-17%,-13%,-3%,/,/
CCOc1ccccc1-n1cnc2cc(C(=O)NCc3ccco3)ccc21,16µM*,-2%,-11%,9%,-14%[46.1 µM],-16%
CCOC(=O)C1(Cc2ccc(OC)cc2)CCN(C(=O)CN2CCN(CC)CC2)CC1,/,2%,-12%,-4%,-17%,25µM*
O=C(Nc1ccc(Oc2ccc3c(c2)C(=O)N(c2ccc(O)cc2)C3=O)cc1)c1cccs1,-9%,2%,1%,14µM*,-5%,8%
CCOc1ccc(N(C(C)C(=O)NCCSc2ccc(Cl)cc2)S(C)(=O)=O)cc1 (stereo not drawn),/,-21%,-13%,1%,/,/
O=S(=O)(NCC(c1cccnc1)N1CCOCC1)c1ccccc1 (stereo not drawn),/,-3%,-4%,0%,14%,25µM*
Cc1cc(N=Nc2c(O)c3ccccc3[nH]c2=O)ccc1N=Nc1ccc(C(=O)N(C)C)cc1,/,?,2.2µM*,-9%,-8%,/
CCCc1ccc(OCC(=O)Nc2scc(-c3cccs3)c2C(=O)OC)cc1,/,-23%,22µM*,?,/,/
NC(=O)Cc1nc2scc(-c3ccccc3)c2c(=O)[nH]1,/,-8%,?,?,3%,13µM*
CCOC(=O)C1=C(Cc2ccc(OC)cc2)C(=O)c2ccccc2C1=O,32µM*,?,8.9µM*,13µM*,?,?
O=C(OCc1cc(=O)n2nc(-c3cccs3)sc2n1)c1ccccc1Cl,/,-9%,?,-1%,/,/
COC(=O)c1sccc1S(=O)(=O)N1CCN(c2cccc(C)c2C)CC1,/,-17%,-6%,-8%,/,/
NC(=O)c1sc(=S)n(-c2ccc(Br)cc2)c1N,-29%,-17%,-17%,0%,-1%[46.1 µM],0%
